# Where “and” joins values, the source holds several entries; their conditions need not be identical. Equal entries are not always repeated. Records with an inconclusive call do not appear. Entries that show only a call come without a potency. Some structures have more than one record in an assay (separate samples or runs), and their calls can disagree. Calls of active or inactive are those of the source. Unless noted, the call rests on the fitted dose curve; in most records, active means well fitted curve in the direction sought with a large enough effect in the repeat runs; inconclusive means weak or mixed curves; inactive means flat fitted curve, though single readings scatter.
# Legend:
# [1] = qHTS assay to test for compound auto fluorescence at 535 nm (green) in HEK293 cells (AID 720680)
# [2] = qHTS assay to test for compound auto fluorescence at 460 nm (blue) in HEK293 cell free culture (AID 720681); further: potency means the concentration at half of the fitted maximal effect
# How it was run: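 Blue fluorescence (Ex 405/Em 460 nm, triamterene-equivalent) was read immediately after pin transfer of compound or DMSO into medium (DMEM, 10% FBS) without cells.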
# [3] = qHTS assay to test for compound auto fluorescence at 535 nm (green) in HEK293 cell free culture (AID 720682)
# How it was run: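 Cell-free medium (DMEM, 10% FBS) receives compound or DMSO by pintool. Plate read directly at Ex 485/Em 535 nm. Signal converted to fluorescein equivalency.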
# [4] = qHTS assay to test for compound auto fluorescence at 590 nm (red) in HEK293 cell free culture (AID 720683)
# How it was run: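 Red-channel autofluorescence of compounds in culture medium (DMEM, 10% FBS), no cells, measured at 540/590 nm. Rose Bengal sodium is the reference fluorophore for equivalence.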
# [5] = qHTS assay to test for compound auto fluorescence at 590 nm (red) in HepG2 cell free culture (AID 720684)
# How it was run: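 No cells present: MEM + 10% FBS only. Compound pinned in, red label read (540/590 nm). Activity = fluorescence equivalent to Rose Bengal sodium.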
# [6] = qHTS assay to test for compound auto fluorescence at 460 nm (blue) in HepG2 cell free culture (AID 720685); further: potency means the concentration at half of the fitted maximal effect
# How it was run: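 Cell-free plates of MEM plus 10% FBS received 23 nL compound or DMSO vehicle; blue-channel (405/460 nm) intensity scored against triamterene as reference fluorophore.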
# [7] = qHTS assay to test for compound auto fluorescence at 535 nm (green) in HepG2 cell free culture (AID 720686)
# [8] = qHTS assay to test for compound auto fluorescence at 460 nm (blue) in HepG2 cells (AID 720687); further: potency means the concentration at half of the fitted maximal effect
# How it was run: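 Blue-channel autofluorescence (Ex/Em 405/460 nm, triamterene-equivalent) was measured after 1 hr compound exposure at 37 C, 5% CO2. Cells were HepG2, plated overnight at 37 C in MEM plus 10% FBS.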
# [9] = biological target: Glucocorticoid receptor (Homo sapiens) (UniProt P04150); experiment: qHTS assay to identify small molecule agonists of the glucocorticoid receptor (GR) signaling pathway (AID 720691; active means well fitted activation curve with a large enough effect in the signal ratio in the repeat runs, not every such curve was filed as active; the % refers to the signal ratio; further: potency means the concentration at half of the fitted maximal effect)
# How it was run: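 Measures GR pathway activation through a GRE-beta-lactamase reporter stably integrated in HeLa cells, with 18 h compound treatment at 37 C and fluorescence detection using a FRET substrate.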
# [10] = biological target: Glucocorticoid receptor (Homo sapiens) (UniProt P04150); experiment: qHTS assay to identify small molecule antagonists of the glucocorticoid receptor (GR) signaling pathway (AID 720692; active means well fitted inhibition curve with a large enough effect in the signal ratio in the repeat runs, not every such curve was filed as active; the % refers to the signal ratio; further: potency means the concentration at half of the fitted maximal effect)
# How it was run: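 Tox21 10K library screened in concentration-response for blockade of dexamethasone (5 nM final)-induced GRE-bla reporter activity in HeLa cells; 18 h treatment, fluorescence read.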
# Tags describe the fitted curve by direction and shape or compound fluorescence and quenching.
# Sequence of Glucocorticoid receptor (Homo sapiens) (P04150 whole entry, looked up): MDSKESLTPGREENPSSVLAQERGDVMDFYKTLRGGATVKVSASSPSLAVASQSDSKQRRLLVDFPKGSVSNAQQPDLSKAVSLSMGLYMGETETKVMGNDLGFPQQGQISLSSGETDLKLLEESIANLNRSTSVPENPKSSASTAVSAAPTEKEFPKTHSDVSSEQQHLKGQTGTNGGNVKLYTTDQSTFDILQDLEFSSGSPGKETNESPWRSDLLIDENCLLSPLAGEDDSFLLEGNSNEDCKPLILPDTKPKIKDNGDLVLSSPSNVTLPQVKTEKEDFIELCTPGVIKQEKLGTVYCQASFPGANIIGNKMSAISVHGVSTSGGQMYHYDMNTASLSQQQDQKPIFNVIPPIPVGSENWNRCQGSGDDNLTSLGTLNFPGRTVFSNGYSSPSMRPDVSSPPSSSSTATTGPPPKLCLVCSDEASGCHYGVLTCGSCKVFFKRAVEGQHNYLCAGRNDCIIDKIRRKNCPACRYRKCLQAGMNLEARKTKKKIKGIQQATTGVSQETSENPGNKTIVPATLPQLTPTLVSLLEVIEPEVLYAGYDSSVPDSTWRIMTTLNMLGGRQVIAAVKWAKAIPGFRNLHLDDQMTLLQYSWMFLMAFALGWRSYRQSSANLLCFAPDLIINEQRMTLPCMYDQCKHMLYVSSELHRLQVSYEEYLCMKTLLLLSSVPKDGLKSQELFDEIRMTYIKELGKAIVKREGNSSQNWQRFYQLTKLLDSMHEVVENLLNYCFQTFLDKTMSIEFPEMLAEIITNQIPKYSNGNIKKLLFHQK
Structure (SMILES),Potency [1],Potency [2],Potency [3],Potency [4],Potency [5],Potency [6],Potency [7],Potency [8],Potency [9],Potency [10]
CC(C)c1c(C(=O)Nc2ccccc2)c(-c2ccccc2)c(-c2ccc(F)cc2)n1CC[C@@H](O)C[C@@H](O)CC(=O)O,inactive,inactive,inactive,inactive,inactive,inactive,inactive,inactive,inactive,
C1=CC2C3C=CC(C3)C2C1 (centres undefined),inactive,inactive,inactive,inactive,inactive,inactive,inactive,inactive,inactive,
CCCCCCCCCCCCCCCC[N+](C)(C)Cc1ccccc1,inactive,inactive,inactive,inactive,inactive,inactive,inactive,inactive,,
CCCCC(CC)C(=O)O (centres undefined),inactive,inactive,inactive,inactive,,inactive,inactive,inactive,,
CC(C)NCC(O)c1ccc(O)c(O)c1 (centres undefined),inactive,inactive,inactive,inactive,inactive,inactive,inactive,inactive,inactive,inactive
NC(=O)n1c(O)c(C(=O)c2cccs2)c2cc(Cl)ccc21,inactive,inactive,inactive,inactive,inactive,inactive,inactive,inactive,inactive,
O=C1c2c(O)cccc2Cc2cccc(O)c21,inactive,inactive,inactive,inactive,inactive,inactive,inactive,inactive,inactive,inactive
C[C@](N)(Cc1ccc(O)c(O)c1)C(=O)O,inactive,inactive,inactive,inactive,,inactive,inactive,inactive,,
CCCC[P+](CCCC)(CCCC)CCCC,inactive,inactive,inactive,inactive,inactive,inactive,inactive,inactive,inactive,inactive
COc1ccc(OC(F)(F)F)cc1CN[C@H]1CCCN[C@H]1c1ccccc1,inactive,inactive,inactive,inactive,inactive,inactive,inactive,inactive,inactive,
CCN(Cc1c(F)cccc1Cl)c1c([N+](=O)[O-])cc(C(F)(F)F)cc1[N+](=O)[O-],inactive,inactive,inactive,inactive,inactive,inactive,inactive,inactive,,
O=c1[nH]cc(F)c(=O)[nH]1,inactive,inactive,inactive,inactive,inactive,inactive,inactive,inactive,inactive,inactive
CCc1nc(N)nc(N)c1-c1ccc(Cl)cc1,inactive,inactive,inactive,inactive,inactive,inactive,inactive,inactive,inactive,inactive
OC[C@H]1O[C@H](O[C@]2(CCl)O[C@H](CCl)[C@@H](O)[C@@H]2O)[C@H](O)[C@@H](O)[C@H]1Cl,inactive,inactive,inactive,inactive,inactive,inactive,inactive,inactive,inactive,inactive
CC(=O)CC(c1ccccc1)c1c(O)c2ccccc2oc1=O (centres undefined),inactive,inactive,inactive,inactive,inactive,inactive,inactive,inactive,,
Cc1cc(=O)oc2cc(O)ccc12,inactive,10 µM (active) and 39.8 µM (active) and 35.5 µM (active),inactive,inactive,inactive,10 µM [fluorescent] (active) and 39.8 µM [fluorescent] (active),inactive,10 µM [fluorescent] (active) and 39.8 µM [fluorescent] (active),,
O=c1[nH]cnc2c1ncn2[C@H]1CC[C@@H](CO)O1,inactive,inactive,inactive,inactive,inactive,inactive,inactive,inactive,inactive,inactive
CNNCc1ccc(C(=O)NC(C)C)cc1,inactive,inactive,inactive,inactive,inactive,inactive,inactive,inactive,inactive,inactive
Cn1c(=O)c2c(ncn2C)n(C)c1=O,inactive,inactive,inactive,inactive,inactive,inactive,inactive,inactive,inactive,inactive

Structure (SMILES),Potency [1],Potency [2],Potency [3],Potency [4],Potency [5],Potency [6],Potency [7],Potency [8],Potency [9],Potency [10]
NS(=O)(=O)O,inactive,inactive,inactive,inactive,inactive,inactive,inactive,inactive,inactive,inactive
COc1ccc2cc(S(=O)(=O)N[C@H](CC(=O)N[C@H](Cc3ccc(CN4[C@H](C)CCC[C@@H]4C)cc3)C(=O)N(C)C(C)C)c3ccc4c(c3)OCO4)ccc2c1,inactive,inactive,inactive,inactive,inactive,inactive,inactive,inactive,,
CC(C)C(=O)Nc1ccc([N+](=O)[O-])c(C(F)(F)F)c1,inactive,inactive,inactive,inactive,inactive,inactive,inactive,inactive,,
C=CCc1ccc(O)c(OC)c1,inactive,inactive,inactive,inactive,,inactive,inactive,inactive,,
C1CCC(C(CC2CCCCN2)C2CCCCC2)CC1 (centres undefined),inactive,inactive,inactive,inactive,inactive,inactive,inactive,inactive,,
O=C1O[C@H]([C@@H](O)CO)C(O)=C1O,inactive,inactive,inactive,inactive,inactive,inactive,inactive,inactive,inactive,inactive
CN(C)CCOC(c1ccccc1)c1ccccc1,inactive,inactive,inactive,inactive,inactive,inactive,inactive,inactive,inactive,inactive
CN(C)C(=S)SC(=S)N(C)C,inactive,inactive,inactive,inactive,inactive,inactive,inactive,inactive,448 nM (active),
O=C(O)c1ccccc1,inactive,inactive,inactive,inactive,inactive,inactive,inactive,inactive,,
CN(N=O)C(=O)N[C@@H]1[C@@H](O)[C@H](O)[C@@H](CO)O[C@@H]1O,inactive,,inactive,inactive,inactive,inactive,inactive,inactive,inactive,inactive
NS(=O)(=O)c1cc2c(cc1Cl)NCNS2(=O)=O,inactive,,inactive,inactive,inactive,inactive,inactive,inactive,inactive,inactive
CC1(C)S[C@@H]2[C@H](NC(=O)[C@H](N)c3ccccc3)C(=O)N2[C@H]1C(=O)O,inactive,,inactive,inactive,,inactive,inactive,inactive,,
CN1[C@@H]2CC(OC(=O)[C@H](CO)c3ccccc3)C[C@H]1[C@@H]1O[C@@H]12 (some centres undefined),inactive,,inactive,inactive,,inactive,inactive,inactive,,
NC(CO)(CO)CO,inactive,,inactive,inactive,inactive,inactive,inactive,inactive,inactive,inactive
CN[C@H]1CC[C@@H](c2ccc(Cl)c(Cl)c2)c2ccccc21,inactive,,inactive,inactive,inactive,inactive,inactive,inactive,inactive,
Cc1ncc([N+](=O)[O-])n1C,inactive,,inactive,inactive,,inactive,inactive,inactive,inactive,inactive
Cc1c(C(=O)O)c(O)cc2c1C(=O)c1c(O)c([C@@H]3O[C@H](CO)[C@@H](O)[C@H](O)[C@H]3O)c(O)c(O)c1C2=O,inactive,,inactive,inactive,,inactive,inactive,inactive,inactive,inactive
CN(C)C(=O)Nc1ccc(Cl)c(Cl)c1,inactive,,inactive,inactive,inactive,inactive,inactive,inactive,inactive,inactive
CC12CCC(CC1)C(C)(C)O2,inactive,,inactive,inactive,inactive,inactive,inactive,inactive,inactive,inactive

Structure (SMILES),Potency [1],Potency [2],Potency [3],Potency [4],Potency [5],Potency [6],Potency [7],Potency [8],Potency [9],Potency [10]
CCCCCCCC(=O)OCC(COC(=O)CCCCCCC)OC(=O)CCCCCCC,inactive,,inactive,inactive,inactive,inactive,inactive,inactive,inactive,inactive
CN(C)CCOC(C)(c1ccccc1)c1ccccn1 (centres undefined),inactive,,inactive,inactive,,inactive,inactive,inactive,,
NC(=O)c1cccnc1,inactive,,inactive,inactive,,inactive,inactive,inactive,inactive,inactive
O=C1NC(=O)C(c2ccccc2)(c2ccccc2)N1,inactive,,inactive,inactive,,inactive,inactive,inactive,inactive,inactive
Nc1c2c(nc3ccccc13)CCCC2,inactive,,inactive,inactive,,inactive,inactive,inactive,,
C=C1CC[C@H](O)C/C1=C\C=C1/CCC[C@]2(C)[C@@H]([C@H](C)CCCC(C)C)CC[C@@H]12,inactive,,inactive,inactive,,inactive,inactive,inactive,inactive,
O=CC(=O)c1ccccc1,inactive,,inactive,inactive,,inactive,inactive,inactive,inactive,inactive
CC(=O)CCC(=O)O,inactive,,inactive,inactive,,inactive,inactive,inactive,inactive,inactive
CCCCCCc1ccc(O)cc1O,inactive,,inactive,inactive,,inactive,inactive,inactive,inactive,inactive and 49 µM (active)
Nc1ccc(S(N)(=O)=O)cc1,inactive,,inactive,inactive,,inactive,inactive,inactive,inactive,inactive
Cc1cc(C)nc(NS(=O)(=O)c2ccc(N)cc2)n1,inactive,,inactive,inactive,,inactive,inactive,inactive,inactive,inactive
CCCCOC(=O)c1ccc(O)cc1,inactive,,inactive,inactive,,inactive,inactive,inactive,inactive,inactive
CCCCC1(COC(=O)CCC(=O)O)C(=O)N(c2ccccc2)N(c2ccccc2)C1=O,inactive,,inactive,inactive,,inactive,inactive,inactive,,
CCOc1ccc(NC(C)=O)cc1,inactive,,inactive,inactive,inactive,inactive,inactive,inactive,inactive,inactive
CN1CCc2cccc3c2[C@H]1Cc1ccc(O)c(O)c1-3,inactive,,inactive,inactive,inactive,inactive,inactive,inactive,inactive,inactive
CS(=O)(=O)OCCCCOS(C)(=O)=O,inactive,,inactive,inactive,,inactive,inactive,inactive,,
F[B-](F)(F)F,inactive,,inactive,inactive,,inactive,inactive,inactive,,
CCCc1cc(=O)[nH]c(=S)[nH]1,inactive,,inactive,inactive,,inactive,inactive,inactive,,
COc1cccc(O)c1O,inactive,,inactive,inactive,inactive,inactive,inactive,inactive,inactive,inactive

# Source: PubChem BioAssay (Tox21)
